Assay results published in PubChem BioAssay (EPA / NIEHS).
The source made the active and inactive calls. How the source made its calls: active means hit-call score of the fitted dose curve at least 0.9, where 1 is the maximum; inactive means score below 0.9.

Tests used:
Settings in all cases: mRNA level, 48 h; actives raise or lower the signal
[1] = read-out: Insulin-like growth factor-binding protein 1 (IGFBP1), IGFBP1 (gene 3484); test: LTEA_HepaRG_IGFBP1: Life Technologies and Expression Analysis (LTEA) Assay for Insulin-like growth factor-binding protein 1 (IGFBP1) using HepaRG (AID 2283508)
Summary of the method: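 HepaRG, 48 h, 8 conc. (max 100 uM, half-log), duplicates, 0.5% DMSO. Readout: TaqMan qRT-PCR, ACTB/GAPDH/POLR2A normalisation. Fit: bidirectional vs DMSO.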

[2] = read-out: Interleukin 6 (IL6), IL6 (gene 3569); test: LTEA_HepaRG_IL6: Life Technologies and Expression Analysis (LTEA) Assay for Interleukin 6 (IL6) using HepaRG (AID 2283509)
Summary of the method: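 Changes in IL6 mRNA, up or down relative to 0.5% DMSO controls, were derived from concentration-response curves in human HepaRG cells treated for 48 h at up to 100 uM, with ACTB, GAPDH and POLR2A as normalizers.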

[3] = read-out: Interleukin 6 Receptor (IL6R), IL6R (gene 3570); test: LTEA_HepaRG_IL6R: Life Technologies and Expression Analysis (LTEA) Assay for Interleukin 6 Receptor (IL6R) using HepaRG (AID 2283510);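 on AC50: differentiated human HepaRG liver cells in serum-free induction medium; TaqMan qRT-PCR signal normalized to ACTB GAPDH and POLR2A housekeeping genes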
Summary of the method: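 HepaRG, 48 h exposure, 8-pt half-log series, top 100 uM, 0.5% DMSO vehicle, duplicates. Read-out: TaqMan qRT-PCR of IL6R transcript, housekeeping-gene normalized. Gain or loss fitted relative to DMSO baseline.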

[4] = read-out: Potassium channel subfamily K member 1 (KCNK1), KCNK1 (gene 3775); test: LTEA_HepaRG_KCNK1: Life Technologies and Expression Analysis (LTEA) Assay for Potassium channel subfamily K member 1 (KCNK1) using HepaRG (AID 2283511)
Summary of the method: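 Human HepaRG cultures receive test chemicals for 48 h in 0.5% DMSO, top concentration 100 uM with half-log dilutions. Induction or suppression of KCNK1 mRNA relative to DMSO is derived by bidirectional fitting of qRT-PCR data.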

[5] = read-out: Keratin 19 (KRT19), KRT19 (gene 3880); test: LTEA_HepaRG_KRT19: Life Technologies and Expression Analysis (LTEA) Assay for Keratin 19 (KRT19) using HepaRG (AID 2283512)
Summary of the method: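 Readout is qRT-PCR of KRT19 mRNA, normalized to ACTB, GAPDH and POLR2A, from HepaRG cells treated 48 h with eight-point half-log dilutions topping at 100 uM. Activity in either direction is scored relative to 0.5% DMSO vehicle.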

[6] = read-out: JUN Transcription Factor, JUN (gene 3725); test: LTEA_HepaRG_JUN: Life Technologies and Expression Analysis (LTEA) Assay for JUN Transcription Factor using HepaRG (AID 2283513)
Summary of the method: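 HepaRG, 48 h exposure, 8-pt half-log series top 100 uM, 0.5% DMSO, duplicate. JUN mRNA by qRT-PCR (Fluidigm), housekeeping-normalized (ACTB/GAPDH/POLR2A); bidirectional curve fit vs DMSO baseline.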

[7] = read-out: Lipase C (LIPC), LIPC (gene 3990); test: LTEA_HepaRG_LIPC: Life Technologies and Expression Analysis (LTEA) Assay for Lipase C (LIPC) using HepaRG (AID 2283514)
Summary of the method: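 In this multiplexed gene-expression screen, human HepaRG cultures received test chemicals for 48 h across eight concentrations with 100 uM highest, in duplicate. Values reflect LIPC mRNA induction or suppression versus DMSO vehicle, from normalized qRT-PCR.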

[8] = read-out: Lipoprotein lipase (LPL), LPL (gene 4023); test: LTEA_HepaRG_LPL: Life Technologies and Expression Analysis (LTEA) Assay for Lipoprotein lipase (LPL) using HepaRG (AID 2283515)
Summary of the method: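 Concentration-response testing used half-log steps from 100 uM in 0.5% DMSO on human HepaRG cells, 48 h, duplicate wells. Phenobarbital 1 mM served as induction control; LPL mRNA was normalized to ACTB, GAPDH, POLR2A.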

[9] = read-out: MicroRNA 122 (MIR122), gene 406906; test: LTEA_HepaRG_MIR122: Life Technologies and Expression Analysis (LTEA) Assay for MicroRNA 122 (MIR122) using HepaRG (AID 2283516); further: the transcript read is the microRNA miR-122
Summary of the method: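 qRT-PCR read-out (TaqMan, Fluidigm array), normalized to three housekeeping genes; HepaRG cells dosed 48 h at 8 concentrations up to 100 uM in 0.5% DMSO, duplicate; gain or loss fitted against DMSO baseline.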

[10] = read-out: matrix metalloproteinase-10 (MMP10), MMP10 (gene 4319); test: LTEA_HepaRG_MMP10: Life Technologies and Expression Analysis (LTEA) Assay for matrix metalloproteinase-10 (MMP10) using HepaRG (AID 2283517)
Summary of the method: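 In differentiated HepaRG cultures kept in 0.5% DMSO, test chemicals act for 48 h over an eight-point range with a top dose of 100 uM. Expression is then quantified by TaqMan RT-PCR against ACTB, GAPDH and POLR2A.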

Measured: AC50

OCC(CO)n1cnc(-c2ccc(F)cc2)c1-c1ccnc(Oc2ccccc2)n1
inactive: [1] | [2] | [3] | [4] | [5] | [6] | [7] | [8] | [9] | [10]

Cc1cc(Cc2ccc(N)c(C)c2)ccc1N
inactive: [1] | [2] | [3] | [4] | [5] | [6] | [7] | [8] | [9] | [10]

C=CCc1ccc(OC)c(OC)c1
inactive: [1] | [2] | [3] | [4] | [5] | [6] | [7] | [8] | [9] | [10]

Cn1cnc2c1c(=O)[nH]c(=O)n2C
inactive: [1] | [2] | [3] | [4] | [5] | [6] | [7] | [8] | [9] | [10]

CN(C)CCCN(C)CCCN(C)C
inactive: [1] | [2] | [3] | [4] | [5] | [6] | [7] | [8] | [9] | [10]

CCCCC(CC)CO (stereo not drawn)
inactive: [1] | [2] | [3] | [4] | [5] | [6] | [7] | [8] | [9] | [10]

NCCOCCOCCN
inactive: [1] | [2] | [3] | [4] | [5] | [6] | [7] | [8] | [9] | [10]

CC(C)COC(=O)CCCCC(=O)OCC(C)C
inactive: [1] | [2] | [3] | [4] | [5] | [6] | [7] | [8] | [9] | [10]

O=C(NS(=O)(=O)/C=C/c1cccs1)c1ccc(F)cc1Br
inactive: [1] | [2] | [3] | [4] | [5] | [6] | [7] | [8] | [9] | [10]

CN(C)CCCN1c2ccccc2Sc2ccc(Cl)cc21
active: [1] 72.8 µM | [2] 77 µM | [3] 44.7 µM | [5] 82.9 µM | [6] 94 µM | [9] 85.7 µM | [10] 85.1 µM
inactive: [4] | [7] | [8]

COC(=O)CCCC(=O)OC
inactive: [1] | [2] | [3] | [4] | [5] | [6] | [7] | [8] | [9] | [10]

C/C=C/c1ccc(OC)cc1
inactive: [1] | [2] | [3] | [4] | [5] | [6] | [7] | [8] | [9] | [10]

CS(=O)(=O)c1ccc([C@@H](C[C@H]2CCC(=O)C2)C(=O)Nc2cnccn2)cc1Cl
active: [1] 2.29 µM | [3] 16.8 µM | [4] 1.4 µM | [6] 1.43 µM | [7] 1.08 µM | [8] 0.934 µM | [9] 1.41 µM
inactive: [2] | [5] | [10]

CC(=O)O[C@]1(C(C)=O)CC[C@H]2[C@@H]3C=C(Cl)C4=CC(=O)[C@@H]5C[C@@H]5[C@]4(C)[C@H]3CC[C@@]21C
active: [1] 50 µM | [5] 17.9 µM | [8] 13.3 µM
inactive: [2] | [3] | [4] | [6] | [7] | [10]

Nc1nc(=S)c2[nH]cnc2[nH]1
inactive: [1] | [5] | [10]
active: [2] 14.8 µM | [3] 8.69 µM | [6] 7.57 µM | [7] 5.83 µM | [8] 19.1 µM | [9] 11.9 µM

CC(=O)CC(c1ccccc1)c1c(O)c2ccccc2oc1=O (stereo not drawn)
inactive: [1] | [2] | [3] | [4] | [5] | [6] | [7] | [8] | [9] | [10]

CC(C)c1cccc(C(C)C)c1
inactive: [1] | [2] | [3] | [4] | [5] | [6] | [7] | [8] | [9] | [10]

CC1(C)C(=O)NC(=O)N1CO
inactive: [1] | [2] | [3] | [4] | [5] | [6] | [7] | [8] | [9] | [10]

C/C=C/C=C/C(=O)O
inactive: [1] | [2] | [3] | [4] | [5] | [6] | [7] | [8] | [9] | [10]

O=NO
inactive: [1] | [2] | [3] | [4] | [5] | [6] | [7] | [8] | [9] | [10]

O=C1OC(c2ccc(O)cc2)(c2ccc(O)cc2)c2ccccc21
active: [3] 50 µM | [7] 77.4 µM | [8] 72.5 µM | [9] 50 µM
inactive: [1] | [2] | [4] | [5] | [6] | [10]
